134 variants from the emibetuzumab library of Makowski et al. (2022) can be followed below.

The chains are these.
B1: VH:VL chains; a variant is named by its letters at X, in order (parent)
chain 1: QVQLVQSGAEVKKPGASVKVSCKASGYTFTDYXMHWVRQAPGQGLEWMGXVNPNXXXTTYNQKFEGRVTMTTDTSTSTAYMELRSLRSDDTAVYYCARXNXLDXWGQGTTVTVSS
chain 2: DIQMTQSPSSLSASVGDRVTITCSVSSSVSSIYLHWYQQKPGKAPKLLIYSTSNLASGVPSRFSGSGSGTDFTLTISSLQPEDFATYYCQVYSGYPLTFGGGTKVEIK

The other results are listed elsewhere or left out. The hit rate among all sequences tested is not known here.

Variants of B1 are the subject of this experiment. In words: yeast display scFab, FACS + sequencing. The following applies: with MET. The method in brief:
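Antigen binding was called positive for sequences present in both antigen-positive samples and negative for those present only in the input. These calls came from deep sequencing, in two replicates, of round-3 sorted and input populations from a heavy-chain CDR mutant scFab yeast surface library. The library was first enriched twice magnetically on HGFR-Fc-coated Protein A beads and then by FACS, gating the top 50% antigen-positive cells after 3 h labelling at room temperature with 1 nM HGFR-Fc plus anti-Myc in PBSB with 1% milk.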
For the variant AGERNVAS, the antigen binding call is reported as “no binding”.
Take YRRGGALV: the antigen binding call is given as “binds”.
With YRRKGALV the entry was “binds”; with YRRKGASV, “binds”; with ATKAASWV, “no binding”.
As for FRGGGSGS, the antigen binding call is given as “binds”.
As for FRGGSSGS, the entry is “binds”; as for FRGGDYGS, “no binding”.
In the case of ATTGGDWD, the antigen binding call was “no binding”.
Regarding YRKRGAAA, the antigen binding call was “binds”.
In the case of YRKRGAGA, the antigen binding call was “binds”.
With VTGEDAGS the entry was “no binding”; with YRGGGDVS, “binds”.
Turning to YAGRGDAS, the antigen binding call is “no binding”.
As to YKTGGASS, the antigen binding call is “binds”.
With YTGTSDVS the entry was “no binding”; with YKGRGAAS, “binds”.
For YRERSDVS, the antigen binding call is given as “no binding”.
YRGKGALS: the antigen binding call is reported as “binds”.
Turning to YAGRGSAS, the antigen binding call was “no binding”.
Take YTGTSDVY: the antigen binding call is given as “no binding”.
With FTRGADAV, the antigen binding call was “no binding”.
As for DAGGDDVY, the entry is “no binding”; as for YKGRGASS, “binds”.
With YKGEGFSS the entry was “no binding”; with YKGRGAVS, “binds”.
Take YKGRGALS: the antigen binding call is on record as “binds”.
Regarding VRGRGALS, the antigen binding call is on record as “binds”.
For YKTRGAVS, the antigen binding call was “no binding”.
With YAGRGDVS the entry was “no binding”.
As for VETEGAVY, the entry is “no binding”; as for DKEGGDGV, “no binding”.
Regarding AATTDSGV, the antigen binding call is given as “no binding”.
With VREGDDAV the entry was “no binding”; with YRGGSDGS, “binds”; with YRGGGALS, “binds”.
With DRAGDDGS, the antigen binding call is reported as “no binding”.
As for DRGGGDAS, the entry is “no binding”; as for YRGRGALS, “binds”.
As for YRGKSDGS, the entry is “no binding”; as for SEARSDVV, “no binding”.
For FRERGAVV, the antigen binding call is on record as “binds”.
Take SKERGDVV: the antigen binding call is given as “no binding”.
With DREEGAVV the entry was “no binding”; with FRTRGAVV, “binds”.
With SRTRGFVV the entry was “no binding”; with YKERGDVV, “binds”.
On to YKGEGDVV, for which the antigen binding call is “no binding”.
As for YRERGAVV, the entry is “binds”; as for VAETAAAA, “no binding”.
AEARAAGS chain 1 V37I: the antigen binding call was “no binding”.
With VARAADAD the entry was “no binding”; with ATGEGDWS, “no binding”; with VGATSFSA, “no binding”.
Take YKGGSFGV: the antigen binding call is “no binding”.
With YKERASGV the entry was “no binding”; with YKKGGSGV, “binds”.
As for YKAGGSGV, the entry is “binds”.
As for YKGGSSGV, the entry is “binds”.
Regarding YKGAASGV, the antigen binding call was “no binding”.
With YEKGGDGV the entry was “no binding”; with FTGTSAAF, “no binding”; with VTEGDDVF, “no binding”.
With YRKGSAWD the entry was “binds”.
As for YRKGSSWD, the entry is “binds”.
For DGKEGYWA, the antigen binding call is “no binding”.
As to DAEGDDGA, the antigen binding call is on record as “no binding”.
As for FRGAGSVA, the entry is “binds”; as for YRGAGFVD, “no binding”.
As for YRGAGSLD, the entry is “binds”; as for YRGAGSVD, “binds”; as for FRGAGSVD, “binds”.
With SKTKSDVA the entry was “no binding”.
Turning to SKERGDWV, the antigen binding call is given as “no binding”.
As for VERKGYLA, the antigen binding call is “no binding”.
With VETGNSSA, the antigen binding call is “no binding”.
Turning to AGGGNAGD, the antigen binding call is on record as “no binding”.
In the case of VRRGSSLF, the antigen binding call is reported as “binds”.
As for VGGTSSAD, the entry is “no binding”; as for VRGRSSLF, “binds”; as for VRGGDDVF, “no binding”.
With VRRGSSAD the entry was “binds”.
As for VREAADSF, the entry is “no binding”; as for VRRGSSAF, “binds”; as for VRGRSDVF, “no binding”.
Regarding DAKENAVY, the antigen binding call is given as “no binding”.
With YTGGDDVY the entry was “no binding”; with VAEATDLY, “no binding”; with DAGGASLD, “no binding”.
For the variant STATADVA, the antigen binding call is “no binding”.
With SAGEGDWV the entry was “no binding”.
AKTRDFVA: the antigen binding call is listed as “no binding”.
With DTAGDAAV the entry was “no binding”; with VAKRDSAS, “no binding”.
Take FKAEAFSF: the antigen binding call was “no binding”.
With VKRGSSLF the entry was “binds”; with FERTSALF, “no binding”; with FKRGSSLF, “binds”.
As for VRTEDDAS, the antigen binding call is listed as “no binding”.
With VRRGSSAS the entry was “binds”; with VKETSVLF, “no binding”.
With VAGTGSSV the entry was “no binding”; with DAEATDGA, “no binding”.
In the case of DATGGDGY, the antigen binding call was “no binding”.
As for DTGGSASA, the entry is “no binding”; as for YAKRDAGD, “no binding”.
In the case of YRKRGAVD, the antigen binding call was “binds”.
As for YRKRGAAD, the antigen binding call is listed as “binds”.
As for YRKRGAGD, the entry is “binds”; as for YRKGGAVD, “binds”.
As for AKATADVD, the entry is “no binding”; as for DTGGGDAV, “no binding”.
On to YRGAGSAD, for which the antigen binding call is on record as “binds”.
As to YRGAGAAD, the antigen binding call is listed as “binds”.
As to YAGAGSAD, the antigen binding call is reported as “no binding”.
As for YKGAGSAD, the entry is “no binding”.
With YKTKSDWV the entry was “no binding”; with YAGKGAWV, “no binding”; with YKGKSAWV, “binds”.
With YKGKGAWV the entry was “binds”; with VKGKGDWV, “no binding”; with DEGGTDSA, “no binding”.
Consider SEEEGSAA, for which the antigen binding call was “no binding”.
As for YKGKGFAA, the entry is “no binding”.
Consider SKGKGVGA, for which the antigen binding call is “binds”.
As for YKGKGSAA, the antigen binding call was “binds”.
With SKAKGSAA the entry was “binds”.
As for SKGKGSAA, the entry is “binds”; as for SKGKGSSA, “no binding”.
Regarding SKRRSVGA, the antigen binding call is given as “no binding”.
Take AARADSGD: the antigen binding call is on record as “no binding”.
In the case of DEGRSVAA, the antigen binding call was “no binding”.
Take DAARAVSS: the antigen binding call is recorded as “no binding”.
With VAKADALD, the antigen binding call is recorded as “no binding”.
